Where “and” joins values, the source holds several entries; their conditions need not be identical. Equal values may be shown once. For part of these data: Entries with a potency or affinity are not part of this list. Where a structure was tested more than once in an assay, its records may differ in their call. Calls of active or inactive are those of the source. Unless noted, no rule for the calls is given here.
Assays:
[1] = antimalarial activity against Dd2 strain (AID 2302;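 active = growth inhibition above 50% at the single 2 µM test dose, taken to imply half-maximal potency below 2 µM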;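 also: 0% = DMSO untreated growth and 100% = chloroquine plus artemisinin killed control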); conditions: P. falciparum Dd2 in RBCs, LDH growth readout, 72 h; at 2 µM; stronger effect = higher value
[2] = HepG2 cytotoxicity, primary screen, cytotoxicity control for P. falciparum antimalarial project, cell-based, ATP luminescence (AID 2303;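 active = inhibition above 50%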;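 also: 0% = DMSO wells and 100% = digitonin-killed cells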); conditions: HepG2 viability, 24-48 h, at 10 µM, stronger effect = higher value
[3] = biological target: L-lactate dehydrogenase (Plasmodium falciparum (isolate CDC / Honduras)) (UniProt Q27743); test: PfLDH activity inhibition – cell lysate, 3D7 strain, counter-screen for P. falciparum growth inhibition project (AID 2304);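 also: 0% = vehicle and 100% = reference inhibitor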; conditions: P. falciparum 3D7 crude extract, LDH APAD/NBT absorbance; at 2 µM; stronger effect = higher value
L-lactate dehydrogenase (Plasmodium falciparum (isolate CDC / Honduras)), sequence (Q27743 whole entry, looked up): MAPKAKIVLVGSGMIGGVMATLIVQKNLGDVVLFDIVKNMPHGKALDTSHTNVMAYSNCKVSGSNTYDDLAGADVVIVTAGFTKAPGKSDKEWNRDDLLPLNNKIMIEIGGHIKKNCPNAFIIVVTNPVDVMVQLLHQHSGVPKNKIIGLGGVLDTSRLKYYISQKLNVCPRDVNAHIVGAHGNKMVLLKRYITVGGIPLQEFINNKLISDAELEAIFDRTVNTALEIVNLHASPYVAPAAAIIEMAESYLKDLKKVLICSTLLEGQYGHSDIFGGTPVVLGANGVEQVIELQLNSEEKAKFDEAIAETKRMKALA

[4] = inhibition of 3D7 malaria parasite growth – strain 3D7 (AID 2306);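 also: 0% = DMSO wells and 100% = chloroquine plus artemisinin control wells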; conditions: P. falciparum 3D7 erythrocytic growth, LDH absorbance, 72 h; at 2 µM; stronger effect = higher value
[5] = biological target: Calcium-dependent protein kinase 1 (Plasmodium falciparum (isolate 3D7)) (UniProt P62344); test: PfCDPK1 kinase inhibitors, biochemical, TCAMS library (AID 1159585; cut-off not given, nearly all actives have IC50 up to about 0.98 µM;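 also: inhibitors leave more ATP so luminescence rises with inhibition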); conditions: recombinant PfCDPK1, Kinase-Glo ATP depletion luminescence
Calcium-dependent protein kinase 1 (Plasmodium falciparum (isolate 3D7)), sequence (P62344 whole entry, looked up): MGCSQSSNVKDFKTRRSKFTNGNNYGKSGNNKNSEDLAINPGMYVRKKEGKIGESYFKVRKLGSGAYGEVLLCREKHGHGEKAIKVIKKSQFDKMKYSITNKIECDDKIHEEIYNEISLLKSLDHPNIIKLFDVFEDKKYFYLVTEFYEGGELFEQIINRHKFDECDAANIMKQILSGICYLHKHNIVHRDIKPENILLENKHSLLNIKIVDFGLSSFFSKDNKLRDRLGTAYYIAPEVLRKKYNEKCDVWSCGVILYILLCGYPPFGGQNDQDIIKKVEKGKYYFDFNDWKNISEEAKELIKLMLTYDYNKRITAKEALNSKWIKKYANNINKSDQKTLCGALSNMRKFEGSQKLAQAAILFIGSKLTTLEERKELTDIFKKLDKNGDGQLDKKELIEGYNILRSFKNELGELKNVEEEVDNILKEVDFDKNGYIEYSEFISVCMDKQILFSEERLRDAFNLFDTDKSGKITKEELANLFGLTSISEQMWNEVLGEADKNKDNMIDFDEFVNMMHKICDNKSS

[6] = biological target: Plasmodium falciparum protein kinase 6 (PK6, PF3D7_1337100) (UniProt Q8IDW1); test: PfPK6 kinase inhibitors, biochemical, TCAMS library (AID 1159586); conditions: recombinant PfPK6, Kinase-Glo ATP depletion luminescence
Plasmodium falciparum protein kinase 6 (PK6, PF3D7_1337100), sequence (Q8IDW1 1-305): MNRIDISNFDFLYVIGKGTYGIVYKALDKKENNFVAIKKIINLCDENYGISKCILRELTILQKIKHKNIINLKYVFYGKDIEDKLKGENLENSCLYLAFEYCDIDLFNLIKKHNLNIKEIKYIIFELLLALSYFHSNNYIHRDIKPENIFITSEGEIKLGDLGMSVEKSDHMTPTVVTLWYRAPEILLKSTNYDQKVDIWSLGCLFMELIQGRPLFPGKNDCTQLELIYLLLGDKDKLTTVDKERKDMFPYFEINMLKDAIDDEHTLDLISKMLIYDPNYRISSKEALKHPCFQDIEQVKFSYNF

[7] = biological target: Protein kinase 7 (PK7), Plasmodium falciparum 3D7 (PF3D7_0213400) (UniProt Q7YTF7); test: inhibition of Plasmodium PK7 catalytic activity – biochemical, TCAMS antimalarial set, Kinase-Glo luminescence (AID 1159587); conditions: recombinant PfPK7, Kinase-Glo ATP depletion luminescence
Protein kinase 7 (PK7), Plasmodium falciparum 3D7 (PF3D7_0213400), sequence (Q7YTF7 1-343): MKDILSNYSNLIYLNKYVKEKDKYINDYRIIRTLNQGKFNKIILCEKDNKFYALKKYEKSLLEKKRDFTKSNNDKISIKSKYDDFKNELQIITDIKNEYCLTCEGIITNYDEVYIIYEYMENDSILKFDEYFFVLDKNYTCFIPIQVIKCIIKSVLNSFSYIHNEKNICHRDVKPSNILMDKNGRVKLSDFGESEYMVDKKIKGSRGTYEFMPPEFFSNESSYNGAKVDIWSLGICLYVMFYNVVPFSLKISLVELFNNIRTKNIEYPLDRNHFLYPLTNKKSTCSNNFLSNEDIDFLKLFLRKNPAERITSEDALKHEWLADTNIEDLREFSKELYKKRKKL

[8] = biological target: Calcium-dependent protein kinase 4 (Plasmodium falciparum (isolate 3D7)) (UniProt Q8IBS5); test: PfCDPK4 kinase inhibitors, biochemical, TCAMS library (AID 1159588; cut-off not given, nearly all actives have IC50 up to about 0.91 µM); conditions: recombinant PfCDPK4, Kinase-Glo ATP depletion luminescence
Calcium-dependent protein kinase 4 (Plasmodium falciparum (isolate 3D7)), sequence (Q8IBS5 whole entry, looked up): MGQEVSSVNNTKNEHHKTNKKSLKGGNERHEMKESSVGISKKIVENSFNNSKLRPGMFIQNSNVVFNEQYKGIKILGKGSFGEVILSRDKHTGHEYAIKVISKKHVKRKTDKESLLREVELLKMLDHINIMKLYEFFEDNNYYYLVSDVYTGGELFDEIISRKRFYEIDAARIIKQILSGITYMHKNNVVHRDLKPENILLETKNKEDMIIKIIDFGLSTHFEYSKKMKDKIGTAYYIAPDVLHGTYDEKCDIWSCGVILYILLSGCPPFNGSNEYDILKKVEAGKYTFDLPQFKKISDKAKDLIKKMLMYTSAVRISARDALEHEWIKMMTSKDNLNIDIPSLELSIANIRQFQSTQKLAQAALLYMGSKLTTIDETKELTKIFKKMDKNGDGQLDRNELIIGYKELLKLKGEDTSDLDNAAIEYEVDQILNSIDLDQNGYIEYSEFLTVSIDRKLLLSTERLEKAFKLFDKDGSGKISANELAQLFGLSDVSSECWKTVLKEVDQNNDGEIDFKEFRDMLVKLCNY

SMILES	growth inhibition [1]	inhibition [2]	inhibition [3]	growth inhibition [4]	outcome [5]	outcome [6]	outcome [7]	outcome [8]
COc1ccc(OC)c([C@H](O)[C@@H](C)NCc2cc(Cl)ccc2O)c1	99% (active)	11% (inactive)	4% (inactive)	97% (active)	inactive	inactive	inactive	inactive
Cc1ccc(CC(C)NCC(O)c2cccc([N+](=O)[O-])c2)cc1 (configuration not stated)	85% (active)	-6% (inactive)	-2% (inactive)	97% (active)	inactive	inactive	inactive	inactive
CS(=O)(=O)Nc1ccc2c(C3CCN(CC4CCN(C(=O)/C=C/c5ccc(Cl)c(Cl)c5)CC4)CC3)c[nH]c2c1	70% (active)	28% (inactive)	-3% (inactive)	99% (active)	inactive	inactive	inactive	inactive
CC(=O)C1(c2ccccc2)CCN(CCC(NC(=O)c2cc(C(F)(F)F)cc(C(F)(F)F)c2)c2ccc(Cl)c(Cl)c2)CC1 (configuration not stated)	82% (active)	9% (inactive)	2% (inactive)	91% (active)	inactive	inactive	inactive	inactive
O=P(O)(O)Oc1c(Br)cc(Br)cc1-c1cc(Br)cc(Br)c1O	-2% (inactive)	10% (inactive)	-4% (inactive)	97% (active)	inactive	inactive	inactive	inactive
CC[C@H]1CN2CC[C@@H]1C[C@H]2[C@H](O)c1cc(N2CCOCC2)nc2ccc(OC)cc12	99% (active)	10% (inactive)	3% (inactive)	99% (active)	inactive	inactive	inactive	inactive
CC(=O)Nc1ccc(OCCN(CC(C)C)c2ccc(C#N)c(C(F)(F)F)c2)c(Cl)c1	94% (active)	13% (inactive)	2% (inactive)	94% (active)	inactive	inactive	inactive	inactive
NCc1cccc(-c2cccc(CN(C(=O)Nc3ccccc3)C3CCN(Cc4ccccc4)CC3)c2)c1	8% (inactive)	3% (inactive)	-2% (inactive)	99% (active)	inactive	inactive	inactive	inactive
O=C(/C=C/c1ccccc1Cl)NC1CCC(CN2CCC(c3c[nH]c4ccccc34)CC2)CC1 (configuration not stated)	35% (inactive) and 51% (active)	33% (inactive) and 41% (inactive)	-2% (inactive) and 3% (inactive)	99% (active) and 100% (active)	inactive	inactive	inactive	inactive
CC[C@H]1CN2CC[C@H]1C[C@H]2[C@H](O)c1ccnc2ccc(C#N)cc12	55% (active)	0% (inactive)	5% (inactive)	100% (active)	inactive	inactive	inactive	inactive
NCC(=O)c1cc2c(cc1N)OCCO2	42% (inactive)	64% (active)	0% (inactive)	89% (active)	inactive	inactive	inactive	inactive
COc1ccc(CC(C)NCC(O)c2ccc(Cl)c(Cl)c2)cc1 (configuration not stated)	96% (active)	0% (inactive)	6% (inactive)	98% (active)	inactive	inactive	inactive	inactive
CN1CC=C(c2c[nH]c3ccc(OC(=O)c4ccccc4)cc23)C1	97% (active)	12% (inactive)	1% (inactive)	96% (active)	inactive	inactive	inactive	inactive
Cc1cc2cc(CNCCc3ccccc3Br)ccc2nc1N	91% (active)	31% (inactive)	-1% (inactive)	98% (active)	inactive	inactive	inactive	inactive
CC(C)CNCc1cccc(-c2cccc(CN(C(=O)c3cccs3)C3CCN(Cc4ccccc4)CC3)c2)c1	36% (inactive)	14% (inactive)	-4% (inactive)	90% (active)	inactive	inactive	inactive	inactive
[O-]c1n[n+](C2CCCCC2)no1	82% (active)	-13% (inactive)	-5% (inactive)	91% (active)	inactive	inactive	inactive	inactive
O=C(/C=C/c1ccc(C(F)(F)F)cc1)NC1CCC(CN2CCC(c3c[nH]c4ccccc34)CC2)CC1 (configuration not stated)	97% (active) and 100% (active)	42% (inactive) and 73% (active)	-2% (inactive) and -3% (inactive)	98% (active) and 101% (active)	inactive	inactive	inactive	inactive
O=S(=O)(NC1CCC(CN2CCC(c3c[nH]c4ccccc34)CC2)CC1)c1ccc(Cl)c(Cl)c1 (configuration not stated)	32% (inactive)	36% (inactive)	0% (inactive)	97% (active)	inactive	inactive	inactive	inactive
Clc1ccc2nccc(N3CCC(CN4CCC(c5c[nH]c6ccccc56)CC4)CC3)c2c1	81% (active)	46% (inactive)	4% (inactive)	101% (active)	inactive	inactive	inactive	inactive
CC(Cc1ccc(SCCSc2ccccc2)cc1)NCC(O)c1cccc(Cl)c1 (configuration not stated)	96% (active)	4% (inactive)	-7% (inactive)	98% (active)	inactive	inactive	inactive	inactive

SMILES	growth inhibition [1]	inhibition [2]	inhibition [3]	growth inhibition [4]	outcome [5]	outcome [6]	outcome [7]	outcome [8]
CC[C@H]1CN2CC[C@@H]1C[C@H]2[C@H](O)c1cc(N2CCC(C(N)=O)CC2)nc2ccc(OC)cc12	9% (inactive)	17% (inactive)	-5% (inactive)	99% (active)	inactive	inactive	inactive	inactive
COc1ccc(C(=O)[C@H]2C[C@@H]2CN2CC=C(c3c[nH]c4ccc(OC)nc34)CC2)cc1	91% (active)	8% (inactive)	-3% (inactive)	98% (active)	inactive	inactive	inactive	inactive
O=C(NC1CCC(CN2CCC(c3c[nH]c4ccccc34)CC2)CC1)c1cc(-c2ccccc2)c(C(F)(F)F)s1 (configuration not stated)	101% (active)	55% (active)	2% (inactive)	100% (active)	inactive	inactive	inactive	inactive
O=C(NC1CCC(CN2CCC(c3c[nH]c4ccccc34)CC2)CC1)C1(O)c2ccccc2-c2ccccc21 (configuration not stated)	46% (inactive)	22% (inactive)	-4% (inactive)	85% (active)	inactive	inactive	inactive	inactive
Cc1[nH]c2ccccc2c1C1=CCN(CCCCC2(C)C(=O)Nc3cccc(F)c32)CC1 (configuration not stated)	90% (active)	9% (inactive)	-4% (inactive)	95% (active)	inactive	inactive	inactive	inactive
CC[C@H]1CN2CC[C@H]1C[C@H]2[C@H](O)c1cc(-c2ccccc2C)nc2ccc(OC)cc12	98% (active)	16% (inactive)	2% (inactive)	100% (active)	inactive	inactive	inactive	inactive
CC(=O)C1(c2ccccc2)CCN(CCC2(c3ccc(Cl)c(Cl)c3)CN(C(=O)c3cccc(Cl)c3)CCO2)CC1 (configuration not stated)	61% (active)	37% (inactive)	-3% (inactive)	90% (active)	inactive	inactive	inactive	inactive
O=C(NC1CCC(CN2CCC(c3c[nH]c4ccccc34)CC2)CC1)c1cc(-c2ccc(F)cc2F)ccc1O (configuration not stated)	101% (active)	30% (inactive)	0% (inactive)	101% (active)	inactive	inactive	inactive	inactive
CN(C)CCC(=O)c1ccccc1	5% (inactive)	11% (inactive)	-6% (inactive)	100% (active)	inactive	inactive	inactive	inactive
COc1ccc(CN2CCN(CCOC(c3ccc(F)cc3)c3ccc(F)cc3)CC2)c(O)c1	97% (active)	6% (inactive)	-6% (inactive)	97% (active)	inactive	inactive	inactive	inactive
Cc1csc(-c2ccc3[nH]cc(C4=CCN(C)CC4)c3c2)n1	78% (active)	10% (inactive)	-3% (inactive)	93% (active)	inactive	inactive	inactive	inactive
CNCCCCCCOc1ccc(CC(C)NCC(O)c2cccc(C(F)(F)F)c2)cc1 (configuration not stated)	79% (active)	99% (active)	3% (inactive)	101% (active)	inactive	inactive	inactive	inactive
CCOC(C(=O)OCC1CCCN1C)(c1ccccc1)c1ccccc1 (configuration not stated)	3% (inactive)	13% (inactive)	6% (inactive)	97% (active)	inactive	inactive	inactive	inactive
Cc1[nH]c2ccc(O)cc2c1C1CCN(CC2CCN(C(=O)/C=C/c3ccc(Cl)c(Cl)c3)CC2)CC1	99% (active)	23% (inactive)	-13% (inactive)	99% (active)	inactive	inactive	inactive	inactive
CC(Cc1ccc(OCc2ccc(CCN(C)C)cc2)cc1)NCCc1cccc(Cl)c1 (configuration not stated)	78% (active)	42% (inactive)	5% (inactive)	100% (active)	inactive	inactive	inactive	inactive
CC(=O)C1(c2ccccc2)CCN(CCC2(c3ccc(Cl)c(Cl)c3)CN(C(=O)Nc3cccc(C(F)(F)F)c3)CCO2)CC1 (configuration not stated)	66% (active)	24% (inactive)	8% (inactive)	95% (active)	inactive	inactive	inactive	inactive
COC(=O)c1ccc(CC(C)NCC(O)c2ccccc2Cl)cc1 (configuration not stated)	55% (active)	1% (inactive)	1% (inactive)	94% (active)	inactive	inactive	inactive	inactive
COC(=O)C(C)(C)c1ccc(CC(C)NCC(O)c2cccc(C(F)(F)F)c2)cc1 (configuration not stated)	98% (active)	6% (inactive)	-7% (inactive)	99% (active)	inactive	inactive	inactive	inactive
COc1cc(NC(=O)c2nn(CCCN3CCC4(CC3)C(=O)NCN4c3ccccc3)cc2-c2ccc(Cl)c(Cl)c2)cc(OC)c1OC	75% (active)	-4% (inactive)	1% (inactive)	97% (active)	inactive	inactive	inactive	inactive

Source: PubChem BioAssay
